A selection: hits, their analogues and other compounds. The true share with any hit is near 14%.
HADH2 inhib: inhibitors of human HADH2 dehydrogenase; recombinant HADH2, NADH fluorescence, beta-hydroxybutyryl-CoA; Potency, µM (doses to about 57.1 µM), without a hit: top-dose activity change, negative = inhibition, hits mostly inhibitors; 73,000 tested, 3.4% active; note: potency is the fitted concentration of half-maximal effect; % is set by controls: 0 for no effect and ±100 for the full control effect; nearly all actives have a fitted effect of over 60% in size
Target sequence (Q99714 whole entry, looked up, one chain of several): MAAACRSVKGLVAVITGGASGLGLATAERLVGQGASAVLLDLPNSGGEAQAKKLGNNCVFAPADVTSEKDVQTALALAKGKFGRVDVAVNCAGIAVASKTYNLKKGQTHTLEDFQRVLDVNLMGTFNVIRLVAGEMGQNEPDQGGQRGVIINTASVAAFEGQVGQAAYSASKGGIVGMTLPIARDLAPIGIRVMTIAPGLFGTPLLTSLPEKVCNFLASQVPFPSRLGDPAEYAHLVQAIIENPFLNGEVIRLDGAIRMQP
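His-tagged recombinant enzyme from E. coli, 20 nM, preincubated 15 min RT with compound; reaction started with 1 mM NAD+ and 90 uM beta-hydroxybutyryl-CoA in 100 mM Tris-HCl pH 9.0. NADH fluorescence (ex 360/em 450) read over 4 min; last-minus-first difference.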
HSD17B inh: blocks hydroxysteroid 17-beta dehydrogenase activity; Potency, µM (highest dose often 57.1 µM), for inactives: at the top dose activity change, negative = inhibition, actives largely listed as inhibitors; recombinant HSD17B10, NADH fluorescence kinetic; 75,000 tested, 7.6% active; Q99714;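 note: the protocol describes HADH2 (HSD17B10) and not the HSD17B4 of the title; potency is the fitted concentration of half-maximal effect; % is set by controls: 0 for no effect and ±100 for the full control effect; nearly all actives have a fitted effect of over 70% in size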
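Enzyme plus compound, 15 min room temperature; substrate mix added (NAD+ 1 mM, beta-hydroxybutyryl-CoA 90 uM final); plates read kinetically for NADH fluorescence. HADH2 was His-tagged, E. coli-derived, 20 nM.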
A350 autofl: compounds fluorescent in Alexa 350 spectral region. 59,000 tested, 11% active. max dye-equivalent concentration, M. Compound autofluorescence, 340/450 nm, Alexa 350 dye-equivalents; active compounds read high; in the data active = max dye-equivalent concentration above about 10 nM; inconclusive = mostly about 1.1 nM to 9.6 nM
AID923: qHTS Assay for Allosteric/Competitive Inhibitors of Caspase-1: Spectroscopic Profiling in AFC Spectral Region. AID 923, 2007. Potency, µM (top dose mostly 57.5 µM), without a hit: at the top dose fluorescence increase, usual class: activators. 75,000 tested, 1.1% active. compound fluorescence, AFC spectral region (405/520 nm); note: potency is the fitted concentration of half-maximal effect; 0% is about no effect
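Compound autofluorescence profiled at 405 nm ex/520 nm em during kinetic caspase 1 run (50 nM enzyme, 5 uM Ac-WEHD-AFC, HEPES pH 7.5, 10 mM DTT). Titration up to 57 uM; baseline from regression intercept, normalized to AFC standard curve.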
4MU fluor: compound fluoresces in the 4-MU spectral region | compound autofluorescence, 340/450 nm, 4-MU equivalents; active compounds read high | max dye-equivalent concentration, M | 59,000 tested, 11% active | AID 589; in the data active = max dye-equivalent concentration above about 10 nM; inconclusive = mostly about 1.1 nM to 9.6 nM
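Intrinsic fluorescence at 340/450 nm (ex/em) was read after 15 min at room temperature in pH 8.0, 100 mM Tris. Each compound concentration expressed as 4-MU-equivalent concentration from a six-point 4-MU standard series on each plate.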
CRE-bla Fsk: modulators of forskolin-stimulated CRE signaling in CHO cells; AID 662; 71,000 tested, 2.5% active; CHO CRE-bla reporter (cAMP response element driving beta-lactamase), forskolin EC10, beta-lactamase ratio; Potency, µM (top dose mostly 38.2 µM), for the others: at the top dose activity change, negative = inhibition, actives largely listed as activators; active = well fitted activation curve with a large enough effect in the signal ratio, with a control signal flat, not every such curve was filed as active; inconclusive = small, poorly fitted or top-dose-only effect, or effect the other way, or a change in a side signal; the % refers to the signal ratio; note: potency is the fitted concentration of half-maximal effect; % of control where 0% means no effect
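Forskolin analogue NKH 477 at EC10 stimulated CRE-driven beta-lactamase in CHO cells alongside compound dilution series. Beta-lactamase was measured with CCF4, excitation 405 nm, emission ratio 460/530 nm.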
Active calls of the source: *; [ ] = dose if it differs, or a comment. Unless noted, calls come from the whole dose curve; as a rule, active = well fitted curve in the direction sought with a large enough effect; inconclusive = small, poorly fitted or top-dose-only effect, or another doubt; inactive = no such curve, though single readings can be large; an effect the other way counts as inactive or inconclusive.

CO/N=C\[C@@H](NS(=O)(=O)c1ccc(C)cc1)[C@H](C)/C=C\CC(=O)OC was read as HADH2 inhib -10.8%[11.4 µM], HSD17B inh -2.5%[11.4 µM] and AID923 -2.2%[11.5 µM].
CC(=O)Nc1c(C(=O)c2ccccc2)oc2ccccc12 was read as HADH2 inhib 3.9%, HSD17B inh -0.6%, A350 autofl 1.72e-08M*, AID923 1.1%, 4MU fluor 1.7e-08M* and CRE-bla Fsk inconclusive.
`Cc1cccn2c(N)c(-c3ccccc3)nc12` gave HADH2 inhib 31.6µM*, HSD17B inh 31.6µM*, A350 autofl 8.47e-07M*, AID923 11.7%, 4MU fluor 8.93e-07M* and CRE-bla Fsk -4.1%.
COc1cccc(Nc2ncc3nc(-c4cn(C)c5ccccc45)c(=O)n(CCC#N)c3n2)c1 was read as HADH2 inhib -8.2%, HSD17B inh 0.4%, A350 autofl inactive, AID923 5.5%, 4MU fluor inactive and CRE-bla Fsk inconclusive.
Screening C1=CC2c3ccccc3NC(c3ccncc3)C2C1 (configuration not stated) returned HADH2 inhib -20.3%, HSD17B inh inconclusive, A350 autofl inactive, AID923 3.6%, 4MU fluor inactive and CRE-bla Fsk inconclusive.
Cc1nc(N2CCOCC2)c2nc(-c3ccccc3)n(CC(C)(C)CN(C)C)c2n1 was read as HADH2 inhib 29.9%, HSD17B inh 31.6µM*, AID923 -0.1% and CRE-bla Fsk -7.3%.
`CC(C)[C@@H](CC(=O)N[C@@H]1CCCC[C@H]1C(=O)N[C@H](CC(=O)N[C@@H](CCC(=O)O)CC(=O)O)Cc1ccccc1)NC(=O)C[C@H](CO)NC(=O)[C@@H]1CNCC[C@H]1N` gave HADH2 inhib -10.9% and CRE-bla Fsk -7.6%.
`O=C1[C@H]2[C@H]3[C@H](O)[C@H](O)C/C(=N/OCc4ccccc4)[C@H]3CC[C@@H]2C(=O)N1c1cccc(Oc2ccccc2)c1` gave HADH2 inhib 2.0%[11.4 µM], HSD17B inh -5.9%[11.4 µM] and AID923 2.4%[11.5 µM].
CCCCC(=O)OCC(=O)Nc1ccc(OC(F)F)cc1 was read as HADH2 inhib -13.6%, HSD17B inh 0.5%, A350 autofl 1.9e-07M*, AID923 -0.6%, 4MU fluor 2.01e-07M* and CRE-bla Fsk 0.6%.
`CCOC(=O)c1c(N)sc(C(N)=O)c1C` gave HADH2 inhib 12.6µM*, HSD17B inh -11.7%, AID923 0.4% and CRE-bla Fsk 7.8%.
Screening CCCC(=O)Nc1cc(C)c(NC(=O)c2ccncc2)cn1 returned HADH2 inhib -10.6%, HSD17B inh -2.2%, A350 autofl inactive, AID923 -1.7%, 4MU fluor inactive and CRE-bla Fsk 3.6%.
CCOC(=O)c1oc2nc(C)c3c(c2c1N)CC(C)(C)OC3 was read as HADH2 inhib -108.6%, HSD17B inh 31.6µM*, A350 autofl 1.15e-06M*, AID923 3.2%, 4MU fluor 9.03e-07M* and CRE-bla Fsk 2.8%.
Cc1nc2ccccn2c1P(=O)(N1CCCCC1)N1CCCCC1 was read as HADH2 inhib 22.1%, HSD17B inh 25.1µM*, A350 autofl inactive, AID923 1.3%, 4MU fluor inactive and CRE-bla Fsk inconclusive.
For COc1ncnc2c1oc1nc(C(C)C)c3c(c12)CC(C)(C)OC3 the results were HADH2 inhib -4.9%, HSD17B inh 6.4%, A350 autofl inconclusive, AID923 0.0%, 4MU fluor inactive and CRE-bla Fsk inconclusive.
CCn1c(SCC(=O)N2CCCC2)nnc1-c1ccc(S(=O)(=O)N2CCCCCC2)cc1 was read as HADH2 inhib 8.2%, HSD17B inh 8.1%, A350 autofl inactive, AID923 0.6%, 4MU fluor inactive and CRE-bla Fsk -4.8%.
`CCC(C)(C)NC(=O)CN(C(=O)c1snc(C(N)=O)c1N)c1ccc2c(c1)OCCO2` gave HADH2 inhib 9.1%, HSD17B inh -3.1%, A350 autofl inconclusive, AID923 -2.2%, 4MU fluor inconclusive and CRE-bla Fsk inconclusive.
Screening CS(=O)(=O)Nc1cccc(-c2nccc(Nc3ccc(F)cc3)n2)c1 returned HADH2 inhib 14.4%, HSD17B inh 0.2%, A350 autofl inactive, AID923 0.7%, 4MU fluor inactive and CRE-bla Fsk inconclusive.
`CCOC(=O)N1CCC(N2C(=O)c3ccccc3C2Nc2cc(C(=O)OC)cc(C(=O)OC)c2)CC1` (configuration not stated) gave HADH2 inhib -10.2%, HSD17B inh 25.1µM*, AID923 0.2% and CRE-bla Fsk inconclusive.
`COc1cccc(-c2nc(N3CCNCC3)c3ccccc3n2)c1` gave HADH2 inhib 7.4%, HSD17B inh -8.9%, A350 autofl inactive, AID923 -0.7%, 4MU fluor inactive and CRE-bla Fsk inconclusive.
Screening O=C(O)CN1C(=O)O[C@@H](c2ccccc2)C1=O returned HADH2 inhib -1.6%[11.4 µM], HSD17B inh -0.1%[11.4 µM], A350 autofl inactive, AID923 3.2%[11.5 µM], 4MU fluor inactive and CRE-bla Fsk 7.2%[7.6 µM].
For COC(=O)c1c(NC(=O)c2ccc(C)o2)sc2c1CCCCC2 the results were HADH2 inhib 31.6µM*, HSD17B inh 25.1µM*, A350 autofl 3.24e-08M*, AID923 8.5%, 4MU fluor 6.58e-08M* and CRE-bla Fsk inconclusive.
Cc1cc(C)n2nc(SCC(=O)c3ccc[nH]3)nc2n1 was read as HADH2 inhib -20.8%, HSD17B inh -25.2%, A350 autofl inactive, AID923 1.2%, 4MU fluor inactive and CRE-bla Fsk inconclusive.
Cc1nc(N2CCOCC2)c2nc(-c3ccccc3)n(CCCN3CCOCC3)c2n1 was read as HADH2 inhib inconclusive, HSD17B inh 20µM*, AID923 6.8% and CRE-bla Fsk inconclusive.
Screening CC(=O)Nc1nc(C)nc(-c2ccccc2OC(C)=O)n1 returned HADH2 inhib -11.8%, HSD17B inh -12.7%, A350 autofl 1.71e-07M*, AID923 4.9%, 4MU fluor 1.43e-07M* and CRE-bla Fsk inconclusive.
COC(=O)c1ccc(C(NC(=O)OCc2ccccc2)/C(=C/[C@@H](C)C(=O)NCCc2c[nH]c3ccccc23)c2cccnc2)cc1 (some centres not stated) was read as HADH2 inhib 12.4%, HSD17B inh 1.6%, AID923 1.8% and CRE-bla Fsk -16.9%.
Screening Cc1nc2c(sc3nc4c(cc32)COC(C)(C)C4)c(=O)n1CC(=O)NCc1ccco1 returned HADH2 inhib 15.9%, HSD17B inh 7.5%, A350 autofl inconclusive, AID923 0.9%, 4MU fluor inconclusive and CRE-bla Fsk 8.4%.

Screening results from PubChem.
